Measurements from PubChem BioAssay AID1851 (National Center for Advancing Translational Sciences (NCATS), 2009).
About 5,700 (36%) of roughly 16,000 compounds were called active. Another 24% or so got no clear call; they are omitted. Calls follow the shape of the dose curve; as a rule, active = well fitted curve in the direction sought with a large enough effect; inconclusive = small, poorly fitted or top-dose-only effect, or effect the other way; inactive = no such curve, though single readings can be large or run the other way. Some of the results follow.

target: Cytochrome P450 1A2 (Homo sapiens) (UniProt P05177); assay: Cytochrome panel assay with activity outcomes; conditions: recombinant CYP, pro-luciferin dealkylation, luminescence, p450-cyp1a2; series mostly up to 57.1 µM; activity, negative = inhibition: at the top concentration
% is scaled to controls: 0 for no effect and ±100 for the full control effect.

Chain of Cytochrome P450 1A2 (Homo sapiens) (P05177 whole entry, looked up): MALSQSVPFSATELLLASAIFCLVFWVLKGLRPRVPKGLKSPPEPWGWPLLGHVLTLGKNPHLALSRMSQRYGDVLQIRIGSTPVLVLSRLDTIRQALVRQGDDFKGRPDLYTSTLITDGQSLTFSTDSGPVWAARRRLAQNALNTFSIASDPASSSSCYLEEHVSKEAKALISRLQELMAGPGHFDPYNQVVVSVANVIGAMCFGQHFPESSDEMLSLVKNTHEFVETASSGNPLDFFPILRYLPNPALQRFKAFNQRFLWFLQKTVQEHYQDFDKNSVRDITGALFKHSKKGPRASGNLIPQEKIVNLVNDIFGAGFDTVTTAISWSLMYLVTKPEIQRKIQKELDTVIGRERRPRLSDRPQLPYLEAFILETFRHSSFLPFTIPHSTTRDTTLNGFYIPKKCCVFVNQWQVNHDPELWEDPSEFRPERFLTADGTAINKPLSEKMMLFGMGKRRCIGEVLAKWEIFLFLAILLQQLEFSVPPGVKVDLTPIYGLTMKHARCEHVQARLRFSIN

activity, negative = inhibition, inactive:
CO[C@H]1OC[C@@]2(C)[C@@H]3C4=C(CN2C(=O)OC(C)(C)C)[C@H](C)[C@H](CO)[C@H](CO)[C@H]4CC[C@H]13 -18.6%, CC(C)CN1CCCC2(CCN(C(=O)c3cnccn3)CC2)C1 -9.34%, COc1cccc(N(CC(=O)Nc2cccc(C(C)=O)c2)S(C)(=O)=O)c1 -23.4%, COc1cccc(C2=NOC(C(=O)NCCN3CCOCC3)C2)c1 (stereo not given) 14.5%, O=C(c1cccc(F)c1)N1CCC2(CC1)CN(c1ccncc1)C2 -7.68%, Cc1cc(CNC(=O)[C@@H]2C[C@H]2[C@@H](NP(=O)(c2ccccc2)c2ccccc2)c2ccccc2)nn1C -17.4%, CCOC(=O)N1CCN(C(=O)c2cnc3n(c2=O)CCS3)CC1 5.62%, Cc1ccc2c(c1)N(CC(=O)NC1CCCc3ccccc31)C(=O)CO2 (stereo not given) -34%, OC[C@@H]1O[C@@H](n2cnc3cncnc32)[C@@H](O)[C@H]1O 0.567%, CN(C)CCCNc1cc(O)c2c(c1O)C(=O)c1ccccc1C2=O -23.1% [at 2.29 µM], O=C1C2Sc3[nH]c(=O)sc3C(c3ccccc3)C2C(=O)N1c1ccccc1 (stereo not given) -9.7%, COC(=O)C(CCSC)NC(=O)c1cccc([N+](=O)[O-])c1 (stereo not given) -27.1%, O=C(O)CCCCCn1c(SCC(=O)N2CCCC2)nc2ccsc2c1=O 15.6%, C[C@@H]1C(=O)N(C)C(=O)c2nc[nH]c21 -19.5%, Cc1noc(C)c1C(=O)N1CCC2(CCCN(Cc3ccc(C#N)cc3)C2)CC1 -23.7%, Cc1ccc(CNCC(O)(c2ccc(F)cc2)c2ccc(F)cc2)cc1 -25.5%, Cc1cc(C)n(-c2nc3c(c(=O)[nH]c(=O)n3C)n2CC(C)C)n1 -18.7%, Cn1c(=O)c2[nH]c(CCS)nc2n(C)c1=O -15.3% [at 11.4 µM], CNc1cc(NS(=O)(=O)c2ccc(N)cc2)nc(NC)n1 -10.1%, COc1ccc(C(NC(=O)c2ccc(-c3ccccc3)cc2)c2ccccc2)cc1 (stereo not given) -2.05%, CCNCCCNCCCNCCCNCC -9.81%, CC(=O)OC[C@@H]1O[C@@H](O/N=C2/C[C@@H](O)[C@@H](O)[C@@H]3[C@@H]4C(=O)N([C@@H](C)c5ccccc5)C(=O)[C@H]4CC[C@H]23)[C@H](OC(C)=O)[C@H](OC(C)=O)[C@@H]1OC(C)=O 3.02% [at 11.4 µM], CCSc1nnc(NC(=O)Cc2ccc(OC)c(OC)c2)s1 -25.9%, COC(=O)N1CCC2(CC1)CN(C(=O)Nc1ccc(OC)cc1)C2 -0.895%, O=S(=O)(c1ccc(Br)cc1)N1CCN(S(=O)(=O)c2ccc(Br)cc2)CC1 -11.2% [at 11.4 µM], N[C@@H](Cc1cccc([N+](=O)[O-])c1)C(=O)O -10.6% [at 11.4 µM]

AC50, active:
Cc1cccc(CNc2cc(-c3ccccc3Cl)ncn2)c1 3160 nM, Cc1cccc(CNc2cc(-c3ccccc3CN(C)C)ncn2)c1 25100 nM, Nc1c(-c2cccs2)cnn1-c1nc(-c2ccc(F)cc2)cs1 447 nM, CC(=O)N1c2c(cc(Br)cc2S(=O)(=O)NCC2COc3ccccc3O2)CC1C (stereo not given) 3160 nM, COc1ccc(C(=O)NN)cc1COc1ccc(Br)cc1 200 nM, C=CCc1cc(C=O)cc(OC)c1OCc1ccc(Cl)cc1 1120 nM, CCOC(=O)c1cc(-c2ccccc2)sc1NC(=O)c1ccc(OC)cc1 8910 nM, COC(=O)c1cc(-c2ccccc2)sc1NC(=O)CN1C(=O)c2ccccc2C1=O 708 nM, CCOC(=O)c1c(NC(=O)CCCN2CCOCC2)sc2c1CC(C)(C)OC2 14100 nM, CCN1C(=O)/C(=C/C=C2/SCCN2C)SC1=S 1000 nM, CCNc1nc(Sc2ccc(C)cc2)cc(C(F)(F)F)n1 3160 nM, Cn1c(=O)c(-c2ccc(F)cc2)nc2cnc(Oc3ccccc3)nc21 316 nM, COc1ccc(Oc2ncc3nc(-c4ccc(F)cc4)c(=O)n(C)c3n2)cc1 2000 nM, FC(F)(F)c1ccccc1-c1ccc2ncnc(N3CCOCC3)c2c1 251 nM, COc1cccc(-c2ccc3ncnc(N4CCOCC4)c3c2)c1 1000 nM, CN(C)Cc1ccccc1-c1ccc2ncnc(N3CCOCC3)c2c1 15800 nM, COc1ccccc1-c1ccc2ncnc(N3CCOCC3)c2c1 631 nM, COc1ccccc1-c1ccc2ncnc(N3CCN(C)CC3)c2c1 3160 nM, CCc1c(C)nc2ncnn2c1NCCc1ccc(OC)cc1 15800 nM, O=S(=O)(c1ccccc1)c1cnc(-c2cccnc2)nc1-c1ccc(Cl)cc1Cl 8910 nM, CCC(C)(C)N=C(NC#N)Nc1cccnc1 12600 nM, O=C1c2ccccc2C(=O)N1Cc1cc(-c2ccccc2Cl)no1 794 nM, O=S(=O)(NCc1cc(-c2ccccc2Cl)no1)c1ccccc1 7080 nM, O=S(=O)(NCc1cc(-c2ccccc2Cl)no1)c1ccc(Cl)cc1 1000 nM
